# Measured values reported in PubChem BioAssay AID1508600 (Functional Genomics Laboratory (NCATS/FGL), 2020).
# Out of some 53,000 sequences screened, about 3,700 (7%) were called active.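 The calls were made as follows: active = gene knockdowns whose robust z-score for IL-1 alpha signal is at least 2 or at most -2, so actives lie on both sides; inactive = the rest.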 The sample as a whole holds a higher share of actives than the screen did.
# Test: Components of the Cytosolic LPS Sensing Pathway: Gene Identification via Genome-wide siRNA Screen;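 also: robust z of the log signal after scaling to non-targeting control siRNA wells of the plate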
# Settings: RAW264.7 macrophages, IL-1a HTRF, actives lie on both sides, screened at 100 nM (by protocol), cells primed 5 h with Pam3CSK4 first
# Outline: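 Read-out: IL-1a HTRF on supernatant, divided by plate negative-control median ×100, log-transformed and converted to robust z-score. Cells were RAW264.7 given 100 nM siRNA, Pam3CSK4-primed 5 hours, then LipidA-transfected 24 hour.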
row,Sequence,z-score
1,CCUGAUGUUAUUCCUUUUATT against Klhl20,-0.524 (inactive)
2,CCGAUUAAAAGAGUGUUUGTT against Nudt8,1.85 (inactive)
3,GAACUACCUGGACUUCCACTT against Cox6b1,2.5 (active)
4,GGCUCACAUUGUAACUUAGTT against Krtap5-2,1.41 (inactive)
5,GCACGGAUUAAUGUGAUGATT against Ilk,0.406 (inactive)
6,CCUUCCAACUCUUCUCCUCTT against H2-T3,0.915 (inactive)
7,GGUGCAGAAGCUCAAGUUCTT against Cpne2,2.44 (active)
8,CCCUCUGUGGUUAAAGACUTT against Tctex1d2,-2.88 (active)
9,GGUGGUUACCAUAGCUGGUTT against Arid2,1.67 (inactive)
10,GGCAUUUUCGUAUAGUUACTT against B3gnt9,0.81 (inactive)
11,GGCAAAGAAGGAGAAAGUATT against Cd209c,-2.06 (active)
12,AAAAAACAGCACCCUGAUGTT against Olfr204,1.1 (inactive)
13,GGCAAAUUCGAAAUAGACATT against Evx2,0.227 (inactive)
14,CCCGUAUCUUUUUAGCUAATT against A630038E17Rik,0.35 (inactive)
15,CCCAGAACACCGUAUACUUTT against Itga3,3.95 (active)
16,GGACCUAGAGGACUAUAAATT against P3h2,0.894 (inactive)
17,CCAAGCCUAAUAAAAUUCCTT against Lsr,0.867 (inactive)
18,GGAAGAAGAAAGUGUUAAATT against Ythdf2,-0.337 (inactive)
19,GGUAAUUUGUAAGGAACCCTT against Rpusd2,-0.881 (inactive)
20,GGUAAAGGUAAACUUAUACTT against Vmn1r148,-4.68 (active)
21,GCUACUAUGUGCCUGUGACTT against Oc90,-2.21 (active)
22,GGCAAAACAACUUUAUUCCTT against Ucp2,1.14 (inactive)
23,GGUGGAAGCAAUUUUAAAUTT against Trpc7,0.384 (inactive)

row,Sequence,z-score
1,GGAACUGUGUGACUACUUUTT against Necab2,0.18 (inactive)
2,GGCCAAACUGGAUUACUUATT against Tmprss11c,1.26 (inactive)
3,CGUCAAAGGAGACAGCUUUTT against Rbm15b,1.56 (inactive)
4,GCUUGAUGGUAAAAAGGUUTT against Atl1,-1.18 (inactive)
5,GCUUUCAUAGAAUCUUGGCTT against Rnf24,0.709 (inactive)
6,GCCUUUUAAUAGAUGUCAUTT against Vta1,-0.201 (inactive)
7,GGACAUGAUCGACGACUACTT against Zfyve28,0.109 (inactive)
8,CCCUCAUUGUAACCUUAACTT against Olfr792,-2.27 (active)
9,GGACUCCAACCACACUAUCTT against Rab4b,0.847 (inactive)
10,GCCACAACUUAAUUUUCUGTT against Nav3,-0.305 (inactive)
11,GCAGUUGACAUUUACUCUCTT against Nol10,2.36 (active)
12,GGUAAGGUUACAGCACUGATT against Chac2,-0.489 (inactive)
13,GCUCGAAAACUGAGAGUUATT against Pcdhgb1,3.32 (active)
14,CCUGUAGGAGUGACUUCCUTT against Crbn,0.223 (inactive)
15,CGAGGAUGACUUGAUGACCTT against Ajm1,-2.18 (active)
16,CCCAAAUCCUACGAAGCCUTT against Tanc1,-1.9 (inactive)
17,GGAGAGCAUGUGACCAAAATT against Safb2,0.758 (inactive)
18,CCCAAUGAUCCUAACCAUUTT against Zfp459,-1.08 (inactive)
19,GGAUUGACAGUGGUCUAUATT against Copz1,-0.294 (inactive)
20,GGAGCGUACCAUGAUCGAUTT against Parvb,-2.17 (active)
21,CCUGAGGUGUUUUACAUAUTT against Med20,0.085 (inactive)
22,GGACAGAUGAAGCUGCAUUTT against S100a4,-0.422 (inactive)
23,GGUUAUGUCGCUAAGGAAATT against Tmem50a,-0.392 (inactive)

row,Sequence,z-score
1,GGCUUAGGUGUCCGAGAAATT against Wfdc2,-1.01 (inactive)
2,GGUGAACAGUUGAUUUCAUTT against Smim10l2a,1.48 (inactive)
3,GCGGAAAGGCCAAACGAUUTT against Inhbb,-0.734 (inactive)
4,CUAUGUGGUCACAAUAGAGTT against Olfr1360,0.411 (inactive)
5,GGGUAAGCCAAGAAGAAGUTT against Rgs4,-1.01 (inactive)
6,CCACUAAGGUUUGAAGAAGTT against Nes,1.21 (inactive)
7,GGGCACUGGAACAGAUUUUTT against Ccnh,4.27 (active)
8,GGAUGUUUUCCCGACAAGATT against Angptl1,-1.27 (inactive)
9,GGGCACAGACAUGUUUGAGTT against Padi3,-1.35 (inactive)
10,GGAAUCAUGCUGAAAGAGATT against Apom,-0.123 (inactive)
11,GGUGGAGAGAAAGAGAAAATT against Mcm8,0.767 (inactive)
12,GCUGAAGGGUCUCGUAUUGTT against Hes2,0.262 (inactive)
13,CCUAAUAAGCCAUAUGCAUTT against Alkbh8,-0.449 (inactive)
14,GGUUAUAAACCAGAAGAGUTT against Mill2,0.807 (inactive)
15,GCCUUCAAGCCAAAGAUAGTT against Lin54,-0.582 (inactive)
16,GCAGUAUGAGGUAAAUUAUTT against Amer3,1.05 (inactive)
17,GGUGCAAAGCUUGAAAAUGTT against Gpr150,-0.324 (inactive)
18,GGUAUGCUCUCUGUUGACUTT against Olfr922,0.472 (inactive)
19,CGGAACCAUAGGGAAUCAGTT against Cmc2,2.04 (active)
20,GGUGCUAAUGACCUUUGAATT against Dbp,-1.5 (inactive)
21,CGGAUUGUAAAGAACUGCATT against Sfrp1,-0.0934 (inactive)
22,GGAGAUCAGCUGUCUAAUGTT against Tmem237,-0.207 (inactive)
23,CCCUCAUUCUCUAGCGUGATT against H2-K1,-1.07 (inactive)
